Measurements taken from ChEMBL document CHEMBL1157539, “Thousands of chemical starting points for antimalarial lead identification” (Nature, 2010).

What was measured:
Type in all cases: functional
Plasmodium falciparum [1] = test: GSK_TCMDC: Inhibition of Plasmodium falciparum 3D7 in whole red blood cells, using parasite LDH activity as an index of growth. Test compounds present at 2uM
Plasmodium falciparum [2] = test: GSK_TCMDC: Inhibition of Plasmodium falciparum Dd2 in whole red blood cells, using parasite LDH activity as an index of growth. Test compounds present at 2uM
HepG2 = test: GSK_TCMDC: Percent inhibition of human HepG2 cell line. Test compounds present at 10uM.

SMILES	Inhibition (Plasmodium falciparum [1]) [%]	Inhibition (Plasmodium falciparum [2]) [%]	Inhibition (HepG2) [%]
CCCN/C=N/c1cc(-c2csc(NC(=N)N)n2)cc([N+](=O)[O-])c1	91	1	12
COc1ccc2nccc([C@@H](O)CN3CCC(NCc4nc5c(OCc6ccccc6)cccc5[nH]4)CC3)c2c1.O=C(O)C(=O)O	100	34	6
O=C(/C=C/c1ccc(Cl)c(Cl)c1)NC1CCN(Cc2ccc(O)cc2)C1.O=C(O)C(F)(F)F (stereo unspecified)	97	4	15
O=C(NCc1cccc(F)c1)Nc1cccc(-c2ccc(-c3nc4cc(C(F)(F)F)ccc4[nH]3)cc2)c1	98	20	50
Cc1cccc2nc(-c3cccc(-c4cccc(NC(=O)NCc5ccccc5)c4)c3)[nH]c12	94	27	12
Cl.N#Cc1ccc2c(c1)CN(CCC1CCC(NC(=O)c3cc4cc(OC(F)(F)F)ccc4[nH]3)CC1)CC2 (stereo unspecified)	100	19	4
COc1cc(Nc2nc(N)n(C(=O)c3ccc4c(c3)OCO4)n2)cc(OC)c1OC	90	40	60
CC(C)CCn1c(Sc2ccc(C#N)c([N+](=O)[O-])c2)nnc1-c1ccc(N(C)C)cc1	97	96	11
CCCC(=O)Nc1ccc(OCCN(Cc2ccccc2OC(F)(F)F)c2ccc(C(F)(F)F)c(C#N)c2)cc1	85	97	0
Cc1ccccc1CNC(=O)Nc1cccc(-c2csc(NC(=N)N)n2)c1	99	14	2
Cc1cc(Nc2ccc(C)c(Cl)c2)n2ncnc2n1	98	91	6
CCOc1ccc(C2CCN(CCN3CCC(NC(=O)c4ccc(-c5ccc(C(F)(F)F)cc5)cc4)CC3)CC2)c(OCC2CC2)c1	99	65	13
O=C(Nc1cccc(C(F)(F)F)c1)c1ccc(S(=O)(=O)NCC2CCCN(CC3CCCCC3)C2)cc1.O=C(O)C(F)(F)F (stereo unspecified)	95	9	26
CCC1CN2CCc3c([nH]c4ccccc34)[C@@H]2C[C@@H]1CC1NCCc2cc(OC)c(OC)cc21.Cl (stereo partly specified)	100	67	33
CC(=O)Nc1cc(C(=O)Nc2cccc(-c3cccc(-c4nc5cccc(C)c5[nH]4)c3)c2)ccc1C	100	62	25
CCCC(C)NC(=O)c1cnn(-c2ccc(C(C)(C)C)cc2)c1OCc1ccc(Br)cc1 (stereo unspecified)	84	64	17
O=C(NC1CC1)c1cnc(N2CCC(Cc3ccccc3)CC2)c(Cl)c1.O=C(O)C(F)(F)F	96	96	10
Cc1cc(N2CCCC2)nc(Nc2ccc(NC(=O)C(C)Oc3ccccc3)cc2)n1 (stereo unspecified)	100	58	42
CN(C)CCOC(=O)C1(O)CCC2CC1C2(C)C.Cl (stereo unspecified)	95	0	10
CCNc1cc(C(=O)N[C@@H](Cc2ccccc2)[C@H](O)CNCc2cccc(-c3cncnc3)c2)cc(N2CCCC2=O)c1.O=C(O)C(F)(F)F	97	96	5
CCc1cn(CC(=O)N(CCOc2ccc(-c3ccc(C(F)(F)F)cc3)cc2)CCN(CC)CC)c(SCc2ccc(F)cc2)nc1=O	95	29	46
Cl.Nc1ncnc2occ(-c3ccc(NC(=O)Nc4cc(C(F)(F)F)ccc4F)cc3)c12 [GW770249A]	99	99	57
O=C(Nc1ccccc1)Nc1ccc(-c2cccc(-c3nc4cc(C(F)(F)F)ccc4[nH]3)c2)cc1	100	73	59
Cc1cccc(Nc2c(-c3cc(Br)ccc3O)nc3ncccn23)c1	100	98	0
Cc1ccc2cc(NCCCCCCCCON3C(N)=NC(N)=NC34CCCCC4)ccc2n1	92	80	15
CCN(CCO)Cc1ccc(-c2ccc(NS(=O)(=O)c3cccc4cccnc34)cc2)cc1.O=C(O)C(F)(F)F	92	16	25
CCOc1cc(-c2nnc3[nH]c(=O)n(C)c(=O)c3n2)ccc1OC(C)C	97	86	15
